# Assay results as given in PubChem BioAssay AID743365 (National Center for Advancing Translational Sciences (NCATS), 2014).
# Experiment: qHTS profiling of inhibitors of Plasmodium falciparum (DD2) proliferation (acoustic dispense)
# Conditions: P. falciparum Dd2 in erythrocytes, SYBR Green DNA, 72 h; at 49.8 µM (top of the series) unless noted
row,Compound,"parasite growth, lower = inhibition"
1,COc1cc(C)c2c(Oc3cccc(C(F)(F)F)c3)c(OC)cc(NCCCC(C)N)c2n1 (stereo not drawn),-0.465%
2,O=C(Nc1ccc([N+](=O)[O-])cc1Cl)c1cc(Cl)ccc1O,87.9%
3,CC(C=CC(=O)NO)=C[C@@H](C)C(=O)c1ccc(N(C)C)cc1,-0.545%
4,CC(C)n1nc(-c2ccc3oc(N)nc3c2)c2c(N)ncnc21,-0.0305%
5,C#Cc1cccc(Nc2ncnc3cc(OC)c(OCCCCCCC(=O)NO)cc23)c1,-0.648%
6,CC[C@@]1(O)C[C@H](O[C@H]2C[C@H](N(C)C)[C@H](O[C@H]3C[C@H](O)[C@H](O[C@H]4CCC(=O)[C@H](C)O4)[C@H](C)O3)[C@H](C)O2)c2c(cc3c(c2O)C(=O)c2c(O)cccc2C3=O)[C@@H]1C(=O)OC,-1.21%
7,Cn1cnc(=N)c2[nH]cnc21,0.26%
8,Cc1cnc(Nc2ccc(CN3CCOCC3)cc2)nc1Nc1cccc(S(=O)(=O)NC(C)(C)C)c1,0.192%
9,O=C1c2c(O)ccc(O)c2C(=O)c2c(NCCNCCO)ccc(NCCNCCO)c21,-3.56%
10,C[C@H]1Cc2c([nH]c3cc(Cl)c(F)cc23)[C@@]2(N1)C(=O)Nc1ccc(Cl)cc12,-0.794%
11,CCn1nnc2c(N3CCOCC3)nc(-c3ccc(NC(=O)Nc4ccc(C(=O)N5CCN(C)CC5)cc4)cc3)nc21,2.15%
12,COC1=C2C[C@@H](C)C[C@H](OC)[C@@H](O)[C@@H](C)C=C(C)[C@H](OC(N)=O)[C@@H](OC)C=CC=C(C)C(=O)NC(=CC1=O)C2=O,-0.39%
13,CCCC[C@@H]1C[C@@H](C(=O)NC([C@H](C)Cl)[C@H]2O[C@H](S)[C@H](O)[C@@H](O)[C@@H]2O)N(C)C1 (stereo partly drawn),20.5%
